# High-throughput results deposited in PubChem BioAssay by National Center for Advancing Translational Sciences (NCATS).
# Only some compounds are listed: those with a hit (about 21% of all), similar ones and a draw of the others.
# Pf growth 48h = P. falciparum growth inhibition at 48 hours (one generation); AID 504832; Potency, µM (highest dose often 28.7 µM), most hits filed as inhibitors; hit rate 5.9% among 310,000; P. falciparum luciferase growth in erythrocytes, 48 h; active means well fitted inhibition curve with a large enough effect; inconclusive means small, poorly fitted or top-dose-only effect, or another doubt; inactive means no such curve, though single readings can be large or run the other way
#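 Growth was read as firefly luciferase luminescence after a 48 h, 37 C, 5% CO2 exposure of compounds to reporter-bearing P. falciparum cultures (0.1% parasitemia, 2% hematocrit final) in Albumax-supplemented RPMI 1640.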
# SARS PLP yeast = inhibitors of SARS-CoV papain-like protease in yeast. AID 485353. Potency, µM (doses to about 32.9 µM), actives largely listed as activators. hit rate 0.19% among 330,000. S. cerevisiae expressing SARS-CoV PLpro, growth rescue; further: nearly all actives have a fitted effect of over 55% in size
# NS1 function inh = blocks influenza NS1 protein function | Potency, µM (doses to about 46.1 µM) | hit rate 0.4% among 270,000; further: actives are rising curves; nearly all actives have a fitted effect of over 50% in size
#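 Recovery from NS1-induced slow growth read by OD600 in budding yeast switched to galactose assay medium (pH 6.0, -URA) at 1:100 dilution. Compound 23 nl per well; the matching strain lacking NS1 serves as control.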
# CHX counter = counter-screen for Shiga toxin inhibitors: cycloheximide protein synthesis inhibition. cell reporter, cycloheximide protein synthesis inhibition counterscreen. max response, %. hit rate 12% among 300,000. AID 2314; in the data active means max response mostly above about 13%, no sharp cut-off; inactive means mostly below about 14%; further: read at 38.3 µM for the half of the compounds with a filed dose
# Pf growth 96h = inhibits malaria parasite growth, 96 h | P. falciparum luciferase reporter growth, 96 h | Potency, µM (titrated, usually from 28.7 µM), usual class: inhibitors | hit rate 6.9% among 320,000 | AID 504834; active means well fitted inhibition curve with a large enough effect; inconclusive means small, poorly fitted or top-dose-only effect, or another doubt; inactive means no such curve, though single readings can be large or run the other way
#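 Luminescence readout: decreased luciferase signal marks inhibited growth of reporter-expressing P. falciparum in infected red cells (2% hematocrit, 0.05% parasitemia final), exposed to compound two generations (96 h, 37 C, 5% CO2).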
# Shiga inhibitor = Shiga toxin inhibition | inhibition, % at 38.7 µM | Vero cells, Shiga toxin protein synthesis inhibition reporter | hit rate 9.2% among 290,000 | AID 2315; in the data active means inhibition mostly above about 28%, no sharp cut-off; inactive means mostly below about 43%
# A number is an active result; – = inactive; ? = inconclusive; · = no result given; [ ] = another dose, or the depositor's remark. Unless noted, the call rests on the fitted dose curve.
SMILES,Pf growth 48h,SARS PLP yeast,NS1 function inh,CHX counter,Pf growth 96h,Shiga inhibitor
CCOC(=O)COc1ccc2c(c1)c(C(C)=O)c(C)n2-c1ccc(OC)cc1,–[0.00184 µM],–,–,–,–,145
O=C(NCc1cccnc1)c1ccc(NS(=O)(=O)c2ccc(F)cc2)cc1,?,–,–,–,6.6µM,–
Cc1ccc([N+](=O)[O-])c(OCC(=O)OCC(=O)c2ccccc2)c1,–,–,–,–,0.93µM,–
COc1ccc(C)cc1S(=O)(=O)N1CCN(C)CC1c1ccccc1 (stereo not given),–,–,·,·,–,·
Cc1ccc2c(CC(=O)NCc3ccco3)coc2c1C,–,–,–,23,–,33
Cc1cccc(-n2c(N)c(C(=O)NCCN3CCOCC3)c3nc4ccccc4nc32)c1,·,–,–,–,9.3µM,–
COc1ccccc1CNC(=O)N/C=C/c1ccc(Cl)cc1,–,–,·,–,–,–
COc1ccccc1Nc1nc2ccccc2n1C,–,–,–,30.5,–,66.1
Cc1ccc(N)c(Cl)c1,·,·,·,–,·,–
CCc1ccc2oc(-c3ccc(OC)cc3)cc(=Nc3c(C)n(C)n(-c4ccccc4)c3=O)c2c1,–,–,·,63,?,127
Cc1cnc(C(=O)OCc2ccc(C#N)cc2)cn1,–,–,–,–,–,–
O=C1C=CC(=C(c2ccc(O)cc2)c2ccc(O)cc2)C=C1,7.4µM,–,·,·,7.4µM,·
C=CCn1c(O)c(C(CC)=NCCc2ccccc2)c(=O)[nH]c1=O,·,–,–,–,?,–
CCCCc1nc(N2CCOCC2)c(C#N)c2c1COC(C)(C)C2,6.6µM,–,–,–,9.3µM,–
NNC(=S)NC1CC2CC1C1C=CCC21 (stereo not given),?,–,–,12,?,–
Cc1occc1C(=O)N/N=C/c1cccs1,–,–,–,33,–,84
O=c1c(Cl)c(NCc2ccccc2Cl)cnn1C12CC3CC(CC(C3)C1)C2,?,–,–,–,?,–
COc1cc(NC(=O)CCn2c(=S)oc3ccccc32)cc(OC)c1OC,?,–,–,–,–,–
Cc1ccc2c(c1)N(CC(=O)c1cccc(Cl)c1)C(=O)C(C)O2 (stereo not given),?,–,–,–,4.1µM,–
Cc1ccc(CNC(=O)CN(C)S(=O)(=O)c2cccc3nsnc23)cc1,–,?,–,–,–,–
O=c1c2[nH]c3ccccc3c2ncn1Cc1ccco1,–,–,–,–,–,–
COc1cc2c(cc1OC)CN(C(=O)C1CCCN1S(=O)(=O)c1ccc(C)cc1)CC2 (stereo not given),–,–,–,–,–,–
Nc1c(C(=O)N/N=C/c2ccc(OCc3ccccc3)cc2)cnn1-c1ccccc1,–,–,–,–,–,–
CC(C)C(=O)Nc1ccc(NC(=O)c2ccc3c(c2)OCO3)cc1,–,–,–,–,–,–
CC1CCN(S(=O)(=O)c2ccc(C(=O)Nc3ncccc3O)cc2)CC1,?,–,–,–,5.2µM,–
SMILES,Pf growth 48h,SARS PLP yeast,NS1 function inh,CHX counter,Pf growth 96h,Shiga inhibitor
Cc1ccc(SCC(=O)OCC(=O)NCCC2=CCCCC2)cc1,?,–,·,·,–,·
Cc1ccc(C(=O)Nc2ccc(C(=O)N/N=C/c3cccnc3)cc2)cc1,–,–,–,–,?,–
O=C(CCc1ccc(S(=O)(=O)N2CCOCC2)cc1)N1CCc2ccccc2C1,?,–,–,–,?,–
O=C(N/N=C/c1ccccn1)C(O)c1ccccc1 (stereo not given),–,–,–,–,–,–
c1ccc2c(c1)oc1c(NCC3CCCO3)ncnc12 (stereo not given),–,–,–,33.9,–,53.8
c1ccc(CNc2ncnc3c2oc2ccccc23)nc1,–,–,–,23.1,–,58.7
CSc1nc(O)cc(=O)n1-c1ccc(F)cc1,–,–,·,–,–,–
O=C(N/N=C/c1ccccn1)c1ccncc1,–,–,–,52,–,97
O=C(Cn1cnc2c(NCc3ccccc3)ncnc21)NCCCN1CCCC1=O,·,–,·,·,·,·
COc1ccc(Cc2nnc(NC(=O)CS(=O)(=O)c3ccc(C)cc3)s2)cc1OC,–,–,–,–,–,–
O=C(Nc1nccs1)c1cccc(NC(=O)C2CC2)c1,–,–,–,–,13µM,–
Cc1ccc(N2C(=O)C(Cl)=C(N3CCCCCC3)C2=O)cc1,–,–,–,27,–,–
COc1cc2c(cc1OC)CN(c1nc(CN3CCCCC3)nc3sc4c(c13)CCCC4)CC2,3.3µM,–,–,–,1.9µM,–
CC(OC(=O)Cc1n[nH]c(=O)c2ccccc12)C(=O)Nc1ccc(F)cc1Cl (stereo not given),?,–,·,·,–,·
S=c1[nH]nc(-c2ccccn2)n1/N=C/c1ccc(Cl)cc1,?,–,–,–,–,–
Cc1ccc(CNC(=O)Cn2cnc(S(=O)(=O)N3CCC(C)CC3)c2)o1,–,·,–,–,–,–
Cc1ccc(CC(=O)Nc2ccc(Cl)cn2)cc1,–,–,–,40.6,–,69.5
O=C(c1ccc([N+](=O)[O-])o1)N1CCN(c2nc3c(F)cc(F)cc3s2)CC1,1µM,–,·,·,0.33µM,·
CCOC(=O)c1nc(C)n(-c2cc(Cl)ccc2Cl)n1,–,–,–,–,–,–
c1ccc(-c2nc(NCc3cccnc3)c3oc4ccccc4c3n2)cc1,?,–,–,–,9.28µM,–
COc1ccc(O)c(/C=N/c2nc3ccccc3n2C)c1,–,–,–,–,?,–
O=c1c2ccccc2nc(/C=C/c2ccc(O)cc2)n1-c1ccccc1O,9.3µM,–,–,–,?,–
COc1ccc(O)c(C(=O)c2cnc3nc4ccccc4n3c2)c1,–,–,–,–,–,–
O=C(O)CCC(=O)Nc1cccc(-c2csc(-c3ccccc3)n2)c1,–,–,·,–,–[5.75 µM],–
Cc1ccc(Cl)cc1NC(=O)C1COc2ccccc2O1 (stereo not given),–,–,–,–,–,–
SMILES,Pf growth 48h,SARS PLP yeast,NS1 function inh,CHX counter,Pf growth 96h,Shiga inhibitor
O=C1c2ccccc2C(=O)N1CCN1CCc2ccccc21,–,–,–,37,–,94
COc1cc2cc(CCCOC(=O)c3ccc(C(F)(F)F)cc3)oc(=O)c2cc1OC,–,–,·,·,–,·
CCCCOc1cccc(-c2cc(C(=O)NNC(=S)NCC)c3ccccc3n2)c1,·,–,–,28,12µM,–
Fc1ccccc1CSc1nnnn1-c1ccc2c(c1)OCO2,?,–,–,16,·,–
COCCNC(=O)CSc1nc2scc(-c3ccccc3)c2c(=O)[nH]1,–,–,–,–,–,–
COc1cccc2c1O/C(=N\O)C(C(=O)Nc1cccc(Br)c1)C2 (stereo not given),–[0.00184 µM],–,–,33,–,80
CCN(CC)S(=O)(=O)c1cccc(C(=O)NC(Cc2c[nH]c3ccccc23)c2nnc3n2CCCCC3)c1 (stereo not given),?,–,–,–,10µM,–
Cc1cc(C)c(C#N)c(SCc2ccccc2[N+](=O)[O-])n1,–,–,–,–,–,–
CCOc1ccc(NC(=O)C(C)NS(=O)(=O)c2ccc(NC(C)=O)cc2)cc1 (stereo not given),–,–,·,–,–,–
